KB-V1 cytotox – kills drug-selected multidrug resistant KB-V1 cells; KB-V1 MDR cells viability, CellTiter-Glo, 72 h; actives 3.4% (n = 400,000); AID 1347076; Potency, µM (titrated, usually from 46.1 µM), actives largely listed as cytotoxic; note: potency is the fitted concentration of half-maximal effect; % is set by controls: 0 for no effect and ±100 for the full control effect; nearly all actives have a fitted effect of over 60% in size
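Luminescent ATP read-out (CellTiter-Glo, 10 min) measures survival of drug-selected KB-V1 MDR cells after 72 h, 37 degrees C compound exposure. Medium: phenol-red-free DMEM, 10% FBS. Values from fitted concentration-response curves.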
MCF10A rerep – induces DNA re-replication in MCF 10a normal breast cells | MCF 10A DNA re-replication, Hoechst nuclear intensity, 48 h | Potency, µM (series often up to 46.1 µM), for the others: at the highest dose activity, positive = re-replication, usual class: activators | actives 2.9% (n = 350,000); note: potency is the fitted concentration of half-maximal effect; % of control where 0% means no effect; nearly all actives have a fitted effect of over 50% in size
KB-3-1 tox – kills parental KB-3-1 adenocarcinoma cells | Potency, µM (top dose mostly 46.1 µM), usual class: cytotoxic | actives 1.4% (n = 400,000) | AID 1347075 | KB-3-1 viability, CellTiter-Glo ATP luminescence, 72 h; note: potency is the fitted concentration of half-maximal effect; % is set by controls: 0 for no effect and ±100 for the full control effect; nearly all actives have a fitted effect of over 60% in size
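Parental KB-3-1 viability, qHTS format: 72 h compound exposure, 37 °C; CellTiter-Glo; media-only wells and DMSO plates as controls; concentration-effect fits on corrected data.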
hERG WT inh – inhibitors of human wildtype KCNH2 potassium channel | Q12809 | U2OS, BacMam KCNH2, thallium flux FluxOr; hits give low values | activity change, % at 1.84 µM | actives 0.37% (n = 340,000) | AID 720551;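 active = maximum activity change below -70%; inconclusive = maximum activity change between -70% and -50%; inactive = maximum activity change above -50%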; note: % is set by controls: 0 for no effect and ±100 for the full control effect
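U2OS cells transduced with wild-type KCNH2 virus are loaded with FluxOr dye for 45 min, and thallium flux is measured in kinetic reads before and after stimulation buffer. Rate constants are normalized to DMSO controls.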
SW480 rereplic – DNA re-replication induction in SW480 cells; AID 624297; Potency, µM (series often up to 46.1 µM), for the others: top-dose re-replication activation, hits mostly activators; actives 1.8% (n = 340,000); SW480 DNA re-replication, Hoechst DNA content imaging, 48 h; note: potency is the fitted concentration of half-maximal effect; % of control where 0% means no effect; nearly all actives have a fitted effect of over 55% in size
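Hoechst fluorescence of nuclei (405 nm excitation, 500-530 nm emission) measured by plate-scanning imager after 48 hr compound exposure at 37 C; re-replication scored as increased number of nuclei with elevated intensity.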
KCNH2 3.1 inh – blocks the human KCNH2 3.1 channel isoform; U2OS KCNH2 3.1, thallium flux FluxOr; hits give low values; actives 0.95% (n = 340,000); activity change, % (tested at about 1.8 µM);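 active = maximum activity change below -70%; inconclusive = maximum activity change from -70% to -50%; inactive = maximum activity change above -50%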;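 note: thallium influx rate constant from kinetic fluorescence after stimulation buffer; % is set by controls: 0 for no effect and ±100 for the full control effect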
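Channel expression came from 3.1 mutant virus (1.77 x 10^8 /mL) applied to suspended U2OS cells for 4 h. Flux was tracked with FluxOr dye plus Red40 quencher, and kinetic rate constants normalized to controls.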
Starred values were filed as active, the others as inactive; i = inactive; u = inconclusive; x = no result shown; [ ] = another dose, or the depositor's remark. Compounds with a hit are over-represented: about 7.6% of the library has one in this group of screens. Unless noted, calls come from the whole dose curve; as a rule, active = well fitted curve in the direction sought with a large enough effect; inconclusive = small, poorly fitted or top-dose-only effect, or another doubt; inactive = no such curve, though single readings can be large; an effect the other way counts as inactive or inconclusive.

SMILES	KB-V1 cytotox	MCF10A rerep	KB-3-1 tox	hERG WT inh	SW480 rereplic	KCNH2 3.1 inh
O=c1c2ccccc2oc2cc(C#CC3(O)CCCCC3)ccc12	i	20.6µM*	i	0.8	2.6%	-7.0
Nc1nonc1-n1nnc(C(=O)N/N=C/c2ccccc2)c1CSc1ccccc1	i	u	i	6.1	u	-9.2
COc1ccc(NC(=O)COC(=O)c2cc(OC)c(OC)cc2NC(=O)c2ccco2)cc1OC	i	u	i	5.9	10.3µM*	1.8
COc1ccc(NC(=O)CN2CCC(C)CC2)c([N+](=O)[O-])c1	i	-4.6%	i	-1.6	1.8%	-10.9
Cc1ccccc1Cn1c(C)c(C(=O)N(C)Cc2ccc(F)cc2)sc1=O	16.4µM*	x	u	x	x	x
O=C(CCNC(=O)c1ccccc1)OCN1C(=O)c2ccccc2C1=O	i	3.2%	i	-1.4	-13.2%	-73.2*
COc1ccccc1CN1CC(C(=O)NCc2cc(F)ccc2C)CCC1=O (configuration not stated)	i	5.2%	i	9.4	1.0%	-5.5
CN(C)c1ccc(C=c2c3ccccc3n3c2cc(-c2ccc(Cl)cc2)[n+]3C)cc1	i	25.8%	7.31µM*	-207.1*	u	-190.6*
COc1ccc(Cl)cc1C(=O)Nc1ccccc1N1CCN(C)CC1	5.8µM*	27.5%	i	4.0	14.3%	u
COc1ccc(C2=NOC(Cn3nc(C(=O)NCc4cccc(C(F)(F)F)c4)cc3-c3ccccc3)C2)cc1 (configuration not stated)	i	-2.8%	i	4.7	-47.2%[9.22 µM]	-73.9*
Cc1cc(C(=O)OCC(=O)NC2CCS(=O)(=O)C2)c(C)n1-c1ccccc1 (configuration not stated)	16.4µM*	-3.5%	u	-19.6	2.2%	0.5
CCN=c1scc(-c2ccc(F)cc2)n1/N=C/c1ccccn1	u	12.7%[9.22 µM]	i	-3.3	-88.8%	2.3
O=C(O)c1cc2cc(Oc3ccccc3)ccc2[nH]1	i	3.5%	i	7.5	-0.4%	-0.5
O=[N+]([O-])c1cc(C(F)(F)F)ccc1NC1CCN(Cc2ccccc2)CC1	i	-6.9%	i	-42.5	-8.1%	-86.4*
COc1ccc(Cl)cc1NC(=O)COC(=O)c1cc(NS(=O)(=O)c2cccs2)ccc1O	i	18.1%	i	1.9	-2.8%	-4.0
Cc1ccc(C(=O)Nc2nccc(-c3cccs3)n2)cc1	i	2.1%	i	15.3	-1.1%	4.1
CNc1ccc(C=C2C=CC=C2)cc1	i	x	i	x	x	x
COc1ccc(NC(=O)CSc2oc(-c3ccc(C)cc3)nc2S(=O)(=O)c2ccc(C)cc2)c(OC)c1	i	x	i	x	x	x
Nc1nc2ccccc2cc1C(=O)NCc1cccs1	16.4µM*	x	i	x	x	x
CN(C)c1ccc(C2CC(c3cccc(NS(C)(=O)=O)c3)=NN2C(=O)c2ccccc2)cc1 (configuration not stated)	i	-0.9%	i	-0.9	6.8%	6.7
N#Cc1c(NC(=O)c2ccccc2)sc2c1CCCCC2	i	2.1%	i	-4.1	-0.5%	-1.9
Cc1ccccc1-c1ncnn1-c1sc2c(c1C#N)CCCCC2	i	x	i	x	x	x
O=C(Nc1cc(C(=O)N2CCCC2)ccc1N1CCCC1)c1ccccc1F	3.66µM*	-6.3%	i	19.1	-0.5%	-5.0
CCOC(=O)N1CCN(c2ccccc2O)CC1	i	10.7%	i	0.1	-4.6%	-7.5
